# Where a name gives a salt, the structure may show the parent alone. A number with no mark means an inactive call.
# System: Pseudogymnoascus destructans 20631-21
# Assay: growth activity index (DuctApe, 0 = no growth, 9 = maximal growth) (index 0-9); higher = more fungal growth (less inhibition), active = 0 or less; extreme values may be limits of the assay
# Conditions: concentration level (1-4, increasing; Biolog proprietary): 2; temperature: 13 °C; YPD
# 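Further: biolog Phenotype Microarray plates PM21–25, OD595 followed daily over 11 days, growth curves converted to index, mean of two independent experiments.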
row,Structure (SMILES),growth activity index
1,O=C(O)/C=C/c1ccccc1 [Cinnamic acid] (Biolog plate: PM25),4.67
2,Cn1c(=O)c2c(ncn2C)n(C)c1=O [Caffeine] (Biolog plate: PM22),4
3,[I-].[K+] [Potassium iodide] (Biolog plate: PM22),0 (active)
4,O=c1cn[nH]c(=O)[nH]1 [6-Azauracil] (Biolog plate: PM24),4
5,CC(CN1c2ccccc2Sc2ccccc21)N(C)C (stereo not given) [Promethazine] (Biolog plate: PM21),0 (active)
6,O=C([O-])c1ccccc1O.[Na+] [Sodium Salicylate] (Biolog plate: PM25),3.33
7,CN1CCN(CCCN2c3ccccc3Sc3ccc(C(F)(F)F)cc32)CC1 [Trifluoperazine] (Biolog plate: PM21),0.25
8,NC(CO)C(=O)NO (racemic) [DL-Serine hydroxamate] (Biolog plate: PM22),4
9,NC(N)=NCCC[C@H](N)C(=O)NO [L-Arginine hydroxamate] (Biolog plate: PM22),5
10,NC(N)=O [Urea hydrogen peroxide] (Biolog plate: PM22),4
11,CCCCCCCCCCCC[N+](C)(C)CCOc1ccccc1 [Domiphen bromide] (Biolog plate: PM21),2
12,C[C@@H]1[C@H](O)[C@@H](C)/C=C/C=C/C=C/C=C/C=C/C=C/C=C/[C@H](O[C@@H]2O[C@H](C)[C@@H](O)[C@H](N)[C@@H]2O)C[C@@H]2O[C@](O)(C[C@@H](O)C[C@@H](O)[C@H](O)CC[C@@H](O)C[C@@H](O)CC(=O)O[C@H]1C)C[C@H](O)[C@H]2C(=O)O [Amphotericin B] (Biolog plate: PM24),1.33
13,OB(O)O [Boric acid] (Biolog plate: PM22),0.333
14,[Cl][Pd][Cl] [Palladium(II) Chloride] (Biolog plate: PM25),4
15,N=C(N)c1ccc(OCCCCCOc2ccc(C(=N)N)cc2)cc1 [Pentamidine Isethionate] (Biolog plate: PM24),5.33
16,NC(=O)NO [Hydroxyurea] (Biolog plate: PM25),0.333
17,Nc1c2ccccc2nc2ccccc12 [9-Aminoacridine] (Biolog plate: PM24),5.33
18,Cc1cc(N)c2ccccc2[n+]1CCCCCCCCCC[n+]1c(C)cc(N)c2ccccc21 [Dequalinium chloride] (Biolog plate: PM23),4.67
19,NCC(=O)O [Glycine hydrochloride] (Biolog plate: PM23),4
20,[F-].[Na+] [Sodium Fluoride] (Biolog plate: PM24),4.67

row,Structure (SMILES),growth activity index
1,[Cl][Cu][Cl] [Cupric chloride] (Biolog plate: PM23),5.33
2,COc1ccc2cc3[n+](cc2c1OC)CCc1cc2c(cc1-3)OCO2 [Berberine Chloride] (Biolog plate: PM24),4.67
3,CCCCCCCCCCCCCCCCOP(=O)([O-])OCC[N+](C)(C)C [Miltefosine] (Biolog plate: PM22),3
4,CN(C)C(=O)/N=N/C(=O)N(C)C [Diamide] (Biolog plate: PM21),5
5,NC[C@@H]1O[C@H](O[C@H]2[C@@H](O)[C@H](O[C@@H]3[C@@H](O)[C@H](N)C[C@H](N)[C@H]3O[C@H]3O[C@H](CN)[C@@H](O)[C@H](O)[C@H]3N)O[C@@H]2CO)[C@H](N)[C@@H](O)[C@@H]1O [Neomycin] (Biolog plate: PM21),5
6,O=S(=O)([O-])[O-].[Cu+2] [Copper (II) sulfate] (Biolog plate: PM21),6
7,N.N.O=S(=O)(O)O [Ammonium Sulfate] (Biolog plate: PM23),5.33
8,N[C@H](CO)C(=O)O [D-Serine] (Biolog plate: PM22),4.67
9,CC(C)Cc1ccc(C(C)C(=O)O)cc1 (stereo not given) [Ibuprofen] (Biolog plate: PM25),4.67
10,O=NO [Sodium Nitrite] (Biolog plate: PM23),2.67
11,O=C(O)CN(CCN(CC(=O)O)CC(=O)O)CC(=O)O (Biolog plate: PM21),5
12,O=c1[nH]c(=O)n([C@H]2C[C@H](O)[C@@H](CO)O2)cc1F [Fluorodeoxyuridine] (Biolog plate: PM25),3.67
13,[Cl-].[Li+] [Lithium chloride] (Biolog plate: PM22),0 (active)
14,[Na+].[O]=[V](=[O])[O-] [Sodium metavanadate] (Biolog plate: PM22),4.33
15,O=C(O)CC(O)C(=O)O (stereo not given) [Malic acid] (Biolog plate: PM25),5
16,"c1ccc(-c2ccccn2)nc1 [2,2`-Dipyridyl] (Biolog plate: PM21)",5
17,O=C(O)C(O)C(O)C(=O)O (stereo not given) [Tartaric acid] (Biolog plate: PM25),2
18,COc1cc(/C=C/C(=O)O)ccc1O [Ferulic acid] (Biolog plate: PM25),0 (active)
19,CCCCCCCCCCCC[N+](C)(C)C [Dodecyltrimethyl ammonium bromide] (Biolog plate: PM21),0 (active)
20,NNC(=O)c1ccncc1 [Isoniazid] (Biolog plate: PM24),5

# Reference: the supplement of paper PMC6124720
